High-throughput results from PubChem.
PG9 Ab binder: binders of HIV-1 gp120 antibody PG9, primary screen, biochemical, TR-FRET. 0.43% of 360,000 active. HIV-1 gp120 / PG9 antibody interaction. TR-FRET gp120-PG9 antibody binding. inhibition, % at 6.7 µM; in the data active = inhibition above about 8.5%
ABCB6 inh MLPCN: ABCB6 transporter inhibitors, primary screen, K562-ABCB6 cells, flow cytometry, MLPCN library; 0.19% of 360,000 active; ATP-binding cassette sub-family B member 6 (Homo sapiens), Q9NP58; AID 602162, 2011; fluorescence ratio to DMSO, % at 10 µM; K562-ABCB6 porphyrin accumulation, 1 h; hits give low values;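 active = fluorescence ratio to DMSO below 75%, the collection mean minus 3 SD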;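 also: signal is porphyrin accumulated inside mitochondria; 100% equals median channel fluorescence of DMSO control wells; lower ratio means ABCB6 inhibition with less porphyrin fluorescence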
VLA-4 inh: inhibition in human VLA-4 binding assay, primary screen, VLA-4 allosteric modulator project, MLPCN library, flow cytometry, VLA-4 expressing cells. Integrin alpha-4 (Homo sapiens), P13612. ligand binding flow cytometry. inhibition, % (about 7 µM as worked out from the volumes in the protocol). 0.2% of 330,000 active. AID 2557, 2010; in the data active = inhibition above about 50%
Granule exo inh: LAMP-1 surface exposure blockers, TALL-104 cells – cell-based, flow cytometry, MLPCN library, primary screen. inhibition, % at 10 µM. TALL-104 LAMP-1 surface exposure; cells stimulated with thapsigargin and PMA. 0.66% of 360,000 active;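 active = inhibition above about 55%, limit read from the data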
NR1D1 modulator: modulators of Rev-erb alpha DNA binding, primary screen, biochemical, FITC-DNA, fluorescence polarization, uHTS; 0.79% of 370,000 active; AID 1259318, 2017; Nuclear receptor subfamily 1 group D member 1 (Homo sapiens), P20393; Rev-erbα–FITC-DNA binding, 90 min; activity, % at 10 µM;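 active = activity above about 14%, limit read from the data; passing the limit was not always enough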;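 also: 0% = DMSO wells with 35 nM protein and 100% = DMSO wells with 750 nM protein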
VLA-4 mod pick: retest of VLA-4 allosteric modulators, confirmation, cell-based, cherry-picked plates, U937, HUTS-21 LIBS antibody; inhibition, % at 6.7 µM; shares compounds with VLA-4 inh; 2% of 1,300 active; U937 cells, HUTS-21 LIBS mAb binding, flow cytometry; LDV ligand present at threefold Kd; AID 2813, 2010; in the data active = inhibition above about 40%;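 also: 0% = ligand without compound and 100% = no ligand background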
* hit, by the source's call; i = inactive; ? = inconclusive; · = not tested or not shown. Hits are enriched below; roughly 2% of the tested compounds scored in any of these assays.

SMILES	PG9 Ab binder	ABCB6 inh MLPCN	VLA-4 inh	Granule exo inh	NR1D1 modulator	VLA-4 mod pick
CCOC(=O)C1(S(=O)(=O)c2ccc(Cl)cc2)CCN(Cc2ccc(C)cc2)CC1	0	103	9	-4	0	6
CCC(=NCCc1c(C)[nH]c2ccc(C)cc12)C1=C(O)CC(c2ccccc2)CC1=O (stereo not drawn)	-2	107	46	-3	7	22
CCCCOC(=O)N1CCOCCOCCOCC1	-2	104	8	-3	1	·
COC(=O)c1ccc(NC(=O)Nc2ccc(F)cc2)cc1	0	96	7	-4	6	·
C[C@H]1[C@@H](c2ccccc2)OC(O)([C@H](Cc2ccccc2)NC(=O)OC(C)(C)C)CN1C (stereo partly drawn)	·	·	·	·	7	·
COc1cccc(C2CC(=O)Nc3cc4c(cc32)OCCO4)c1OC(C)C (stereo not drawn)	1	93	-10	6	-4	-6
CCCCC[C@@H]1C=C(C(=O)O)[C@H](c2ccc(C)cc2)N1S(=O)(=O)c1ccc(C)cc1	1	98	-9	-11	-5	·
CC(=O)Nc1ccc(/C=C(\C#N)C(N)=O)cc1	0	100	-1	13	7	0
Cc1ccc2nc(NC(=O)C3=NN(c4ccccc4)C(=O)CC3)sc2c1	1	109	-6	4	-5	·
Cc1oc2c(c1C(=O)c1ccccc1)C(=O)C(=O)c1ccccc1-2	-4	104	-6	102*	-2	·
COC(=O)c1ccc(CSc2ccc3nnc(-c4ccccn4)n3n2)o1	1	94	54*	8	11	3
CCC[C@H]1[C@@H](NC(=O)c2ccc(C)cc2)CC[C@@]23CCCN2C(=O)CCC[C@@H]13	·	·	·	·	1	·
CCCCCCCCN1C(=O)[C@@H](CC(=O)NCc2cccc3ccccc23)C[C@@]2(C(=O)OC)C1=C[C@H](C(C)(C)C)O[C@@H]2C	0	·	·	·	-6	·
Cc1c(C)c2c(OCC(=O)N[C@@H](Cc3ccccc3)C(=O)O)cc3c(c2oc1=O)CCC(C)(C)O3	0	92	64*	2	-4	14
COC(=O)c1c(C)[nH]c(C(=O)COC(=O)c2c(C)noc2C)c1C	0	94	-5	-1	0	-4
O=C(NNC(=O)c1ccncc1)Nc1cccc([N+](=O)[O-])c1	-1	100	20	90*	1	·
O=C1CC(Sc2nnc(-c3ccccc3)o2)C(=O)N1c1ccccc1 (stereo not drawn)	2	109	-2	66*	·	·
O=C(NCCc1ccccc1)OCc1cn(-c2ccc(F)cc2)nn1	·	·	·	·	-4	·
Cc1ccnc(NS(=O)(=O)c2ccc(N)cc2)n1	1	101	7	-3	-6	-1
CCOc1ccc(NC(=O)c2cccc(NC3=NC4CS(=O)(=O)CC4S3)c2)cc1 (stereo not drawn)	0	102	-8	-4	0	·
COc1ccc(NC(=O)Cn2c(=O)oc3cc(Cl)ccc32)c(OC)c1	-2	92	5	?	-3	0
CCCN(C(=O)c1ccccc1N)c1c(C)n(C)n(-c2ccccc2)c1=O	0	90	-1	1	0	-10
CCOC(=O)C1(C(F)(F)F)N=C(C(F)(F)F)Nc2ccccc21 (stereo not drawn)	-2	98	56*	-8	·	1
COc1ccc2nc(N(CCN(C)C)C(=O)c3ccc4ccccc4c3)sc2c1	0	103	2	11	-5	·
CN1CCN(CC(=O)N2CCn3c4c(c5cc(C6CCCCC6)ccc53)CCCC42)CC1 (stereo not drawn)	·	93	46	77*	·	·
SMILES	PG9 Ab binder	ABCB6 inh MLPCN	VLA-4 inh	Granule exo inh	NR1D1 modulator	VLA-4 mod pick
CC(NCc1ccc(OCc2ccc(Cl)cc2)cc1)C(O)c1ccccc1 (stereo not drawn)	1	94	3	67*	-5	·
CCCCCCC(=O)OCC(=O)c1ccc2c(c1)NC(=O)CO2	0	98	-1	-2	9	·
CCOC(=O)c1ccc(N2C(=O)CC(N3CCOCC3)C2=O)cc1 (stereo not drawn)	0	92	5	1	1	0
O=C(CSc1nnc(-c2cccs2)o1)Nc1cc(Cl)cc(Cl)c1	·	·	·	·	-7	·
Clc1ccc2c(N/N=C/c3ccc(Br)cc3)ccnc2c1	0	102	51*	37	-8	12
O=C(Oc1ccc(N(Cc2cccs2)C2=NS(=O)(=O)c3ccccc32)cc1)c1ccc(Cl)cc1	0	96	-15	1	4	·
COc1ccc(-c2nnc3ccc(SCC(=O)NCc4ccco4)nn23)cc1OC	-2	97	10	-1	-3	1
c1ccc(-c2sc3ccccc3c2-c2ccc(OCCN3CCCC3)cc2)cc1	0	97	46	-4	4	24
CCC(CO)NCCNC(CC)CO (stereo not drawn)	-2	102	50*	9	-5	3
O=C(O)c1cccc(NS(=O)(=O)c2cccc3cccnc23)c1	-2	101	50*	5	-1	18
O=C(Nc1cccnc1Cl)c1cccnc1Cl	1	101	-4	1	4	·
COc1ccc(-c2c(Cc3ccccc3)nc(NC(=O)c3ccccc3)n2Cc2ccccc2)cc1	·	·	·	·	8	·
Cc1nc(S/C(=C/c2ccc(-c3ccc(C(=O)O)cc3)o2)C(=O)O)n[nH]1	-25	97	-7	0	-9	·
Nc1cc(C(=O)OCC(=O)NCCC2=CCCCC2)ccc1Cl	2	95	-19	-3	-1	5
O=C(CN(CC1CCCO1)C(=O)c1nsc(Cl)c1Cl)NC1CCCC1 (stereo not drawn)	3	99	57*	0	5	4
CC(=O)Nc1ccc(NC(=O)CN(c2cc(Cl)ccc2Cl)S(C)(=O)=O)cc1	-1	102	60*	-1	6	-12
Cc1ccc2cc(C#N)c(SCC(=O)NCC3CCCO3)nc2c1 (stereo not drawn)	-1	102	-9	-1	11	·
Cc1c(CCOC(=O)CC23CC4CC(CC(C)(C4)C2)C3)sc[n+]1CC(=O)c1ccccc1	0	94	11	97*	0	·
O=C1C=C(O)c2cccc(O)c2C1=O	-4	101	-24	0	-2	·
